Source: PubChem BioAssay AID1159580 (chemical genetic matrix, 2015)
Values joined by “and” are separate entries in the source; they are usually repeats but may differ in a detail not shown here. Identical values can stand only once. In all, about 5,500 compounds went through this assay and about 2,000 (36%) were called active. Inconclusive results (about 18%) are left out. No stated cut-off is given here; in the data, active means normalized growth mostly below about 0.91 (no sharp cut-off); inconclusive means no clear call, values can overlap the other calls; inactive means mostly above about 0.92. The list shows a part of the results.

Assay: chemical genetic growth profiling, strain panel (AID 1159580);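 further: tested at 20 µM; growth read once vehicle control cultures reached saturation at 30 °C; 1 = growth at the plate median or of vehicle wells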
Conditions: S. cerevisiae deletion strains, growth OD

With `c1cc2c(cc1[C@H]1OC[C@H]3[C@@H]1CO[C@H]3c1ccc3c(c1)OCO3)OCO2` the normalized growth (locus YAL013W, strain DEP1, stronger effect = lower value) was 0.93 (inactive), the normalized growth (locus YAL021C, strain ccr4, stronger effect = lower value) was 0.936 (inactive) and the normalized growth (locus YAL026C, strain drs2, stronger effect = lower value) was 0.803 (active). The normalized growth (locus YAL030W, strain snc1, stronger effect = lower value) was 0.908 (active), the normalized growth (locus YBL061C, strain skt5, stronger effect = lower value) was 0.918 (active) and the normalized growth (locus YBR009C, strain hhf1, stronger effect = lower value) was 0.904 (active). The normalized growth (locus YBR021W, strain FUR4, stronger effect = lower value) was 0.961 (inactive), the normalized growth (locus YBR023C, strain chs3, stronger effect = lower value) was 0.906 (active) and the normalized growth (locus YBR171W, strain sec66, stronger effect = lower value) was 0.897 (inactive). The normalized growth (locus YBR229C, strain ROT2, stronger effect = lower value) was 0.941 (inactive), the normalized growth (locus YBR231C, strain swc5, stronger effect = lower value) was 0.922 (inactive) and the normalized growth (locus YBR279W, strain paf1, stronger effect = lower value) was 0.936 (inactive). For the same compound, the normalized growth (locus YCL011C, strain gbp2, stronger effect = lower value) was 0.881 (active), the normalized growth (locus YCL016C, strain dcc1, stronger effect = lower value) was 0.911 (active) and the normalized growth (locus YCL029C, strain bik1, stronger effect = lower value) was 0.933 (inactive). The normalized growth (locus YCL061C, strain MRC1, stronger effect = lower value) was 0.93 (inactive), the normalized growth (locus YCL069W, strain vba3, stronger effect = lower value) was 0.919 (active) and the normalized growth (locus YCR088W, strain abp1, stronger effect = lower value) was 0.911 (active). For the same compound, the normalized growth (locus YDL005C, strain med2, stronger effect = lower value) was 0.915 (inactive), the normalized growth (locus YDL035C, strain GPR1, stronger effect = lower value) was 0.906 (inactive) and the normalized growth (locus YDL040C, strain nat1, stronger effect = lower value) was 0.92 (active). The normalized growth (locus YDL074C, strain BRE1, stronger effect = lower value) was 0.874 (inactive), the normalized growth (locus YDL101C, strain DUN1, stronger effect = lower value) was 0.927 (inactive) and the normalized growth (locus YDL134C, strain PPH21, stronger effect = lower value) was 0.881 (active). For the same compound, the normalized growth (locus YDL185W, strain tfp1, stronger effect = lower value) was 0.93 (inactive), the normalized growth (locus YDL192W, strain arf1, stronger effect = lower value) was 0.877 (active) and the normalized growth (locus YDR001C, strain nth1, stronger effect = lower value) was 0.889 (active). The normalized growth (locus YDR069C, strain doa4, stronger effect = lower value) was 0.956 (inactive), the normalized growth (locus YDR101C, strain arx1, stronger effect = lower value) was 0.895 (active) and the normalized growth (locus YDR137W, strain rgp1, stronger effect = lower value) was 0.492 (active). The normalized growth (locus YDR159W, strain sac3, stronger effect = lower value) was 0.856 (active), the normalized growth (locus YDR162C, strain NBP2, stronger effect = lower value) was 0.894 (inactive) and the normalized growth (locus YDR195W, strain ref2) was 1.06 (inactive). The normalized growth (locus YDR297W, strain sur2, stronger effect = lower value) was 0.905 (active), the normalized growth (locus YDR318W, strain mcm21, stronger effect = lower value) was 0.867 (active) and the normalized growth (locus YDR334W, strain swr1, stronger effect = lower value) was 0.861 (active). The normalized growth (locus YDR335W, strain msn5, stronger effect = lower value) was 0.934 (inactive), the normalized growth (locus YDR388W, stronger effect = lower value) was 0.923 (active) and the normalized growth (locus YDR392W, strain spt3, stronger effect = lower value) was 0.371 (active). For the same compound, the normalized growth (locus YDR502C, strain sam2, stronger effect = lower value) was 0.869 (active), the normalized growth (locus YEL003W, strain gim4, stronger effect = lower value) was 0.911 (active) and the normalized growth (locus YEL037C, strain rad23, stronger effect = lower value) was 0.926 (inactive). The normalized growth (locus YEL061C, strain CIN8 (second series), stronger effect = lower value) was 0.859 (active), the normalized growth (locus YEL061C, strain CIN8, stronger effect = lower value) was 0.724 (active) and the normalized growth (locus YER015W, strain faa2, stronger effect = lower value) was 0.925 (active). The normalized growth (locus YER016W, strain bim1, stronger effect = lower value) was 0.908 (active), the normalized growth (locus YER110C, stronger effect = lower value) was 0.942 (inactive) and the normalized growth (locus YER111C, strain swi4, stronger effect = lower value) was 0.919 (inactive). The normalized growth (locus YER155C, strain BEM2 (second series), stronger effect = lower value) was 0.783 (active), the normalized growth (locus YER155C, strain BEM2, stronger effect = lower value) was 0.862 (active) and the normalized growth (locus YER167W, strain BCK2, stronger effect = lower value) was 0.813 (active). For the same compound, the normalized growth (locus YFR010W, strain ubp6, stronger effect = lower value) was 0.938 (inactive), the normalized growth (locus YGL078C, strain dbp3, stronger effect = lower value) was 0.958 (inactive) and the normalized growth (locus YGL086W, strain mad1, stronger effect = lower value) was 0.845 (active). For the same compound, the normalized growth (locus YGL167C, strain pmr1, stronger effect = lower value) was 0.862 (active), the normalized growth (locus YGL173C, strain kem1, stronger effect = lower value) was 0.904 (inactive) and the normalized growth (locus YGL227W, strain vid30, stronger effect = lower value) was 0.926 (inactive). The normalized growth (locus YGL240W, strain doc1, stronger effect = lower value) was 0.89 (inactive), the normalized growth (locus YGL248W, strain PDE1, stronger effect = lower value) was 0.901 (inactive) and the normalized growth (locus YGL253W, strain hxk2, stronger effect = lower value) was 0.845 (active). The normalized growth (locus YGR078C, strain PAC10, stronger effect = lower value) was 0.856 (inactive), the normalized growth (locus YGR135W, strain pre9, stronger effect = lower value) was 0.906 (inactive) and the normalized growth (locus YGR252W, strain gcn5, stronger effect = lower value) was 0.897 (inactive). For the same compound, the normalized growth (locus YHR013C, strain ard1, stronger effect = lower value) was 0.871 (inactive), the normalized growth (locus YHR027C, strain rpn1, stronger effect = lower value) was 0.913 (active) and the normalized growth (locus YHR030C, strain SLT2, stronger effect = lower value) was 0.87 (active) and 0.888 (inactive). For the same compound, the normalized growth (locus YHR079C, strain IRE1 (second series), stronger effect = lower value) was 0.902 (active), the normalized growth (locus YHR079C, strain IRE1, stronger effect = lower value) was 0.895 (inactive) and the normalized growth (locus YHR094C, strain hxt1, stronger effect = lower value) was 0.922 (active). For the same compound, the normalized growth (locus YHR129C, strain ARP1, stronger effect = lower value) was 0.911 (active), the normalized growth (locus YHR142W, strain chs7, stronger effect = lower value) was 0.803 (active) and the normalized growth (locus YHR200W, strain rpn10, stronger effect = lower value) was 0.884 (active). For the same compound, the normalized growth (locus YIL066C, strain RNR3, stronger effect = lower value) was 0.828 (active), the normalized growth (locus YIL073C, strain SPO22, stronger effect = lower value) was 0.783 (inactive) and the normalized growth (locus YIL125W, strain kgd1, stronger effect = lower value) was 0.889 (active). For the same compound, the normalized growth (locus YIR030C, strain dcg1, stronger effect = lower value) was 0.901 (active), the normalized growth (locus YJL092W, strain hpr5, stronger effect = lower value) was 0.914 (active) and the normalized growth (locus YJL095W, strain BCK1 (second series), stronger effect = lower value) was 0.904 (active). The normalized growth (locus YJL095W, strain BCK1, stronger effect = lower value) was 0.714 (active) and 0.956 (inactive), the normalized growth (locus YJL115W, strain asf1, stronger effect = lower value) was 0.904 (active) and the normalized growth (locus YJL129C, strain trk1, stronger effect = lower value) was 0.722 (active). For the same compound, the normalized growth (locus YJL134W, strain LCB3, stronger effect = lower value) was 0.974 (inactive), the normalized growth (locus YJL154C, strain vps35, stronger effect = lower value) was 0.936 (inactive) and the normalized growth (locus YJL164C, strain tpk1, stronger effect = lower value) was 0.896 (active). The normalized growth (locus YJL166W, strain qcr8, stronger effect = lower value) was 0.88 (active), the normalized growth (locus YJL168C, strain set2, stronger effect = lower value) was 0.927 (active) and the normalized growth (locus YJL187C, strain SWE1 (second series), stronger effect = lower value) was 0.925 (inactive). For the same compound, the normalized growth (locus YJL187C, strain SWE1, stronger effect = lower value) was 0.932 (inactive), the normalized growth (locus YJR043C, strain POL32, stronger effect = lower value) was 0.959 (inactive) and the normalized growth (locus YJR066W, strain TOR1, stronger effect = lower value) was 0.888 (inactive).
